# Measurements taken from PubChem BioAssay.
# Entries with a potency or affinity are not part of this list. Records with an inconclusive call do not appear. Activity calls are given as the source filed them. How the calls were made is not given here.
# Experiment: general cell-killing toxicity readout – plate reader, dry powder samples, cytotoxicity control for PAX8 inhibitor project, dose response (AID 743021)
# Settings: cell line, non-specific cytotoxicity counter-screen; series mostly up to 35 µM
row,SMILES,outcome
1,C=C1C(=O)C2=CC1CCC(=O)C1(C)CCC(OC(C)=O)C(C)(C)C1CC2O (stereo unspecified),inactive
2,Cn1c(CCN2CCCC2)nc2cc(NS(=O)(=O)c3ccc(Cl)cc3)ccc21,inactive
3,COc1ccc(C)cc1NS(=O)(=O)c1ccc(-c2cnc(C3CC3)o2)cc1,inactive
4,O=C(O)c1cccc(COc2ccc3c(c2)CCC3)c1,inactive
5,O=C1c2cccc3cc([N+](=O)[O-])cc(c23)C(=O)N1CCN1CCCC1,inactive
6,Cc1cc(C2=NNC(=NC3CC3)SC2)c(C)n1-c1ccccc1F,inactive
7,O=C1CN(C(=O)Cn2ncc(Cl)c(Cl)c2=O)c2ccccc2N1,inactive
8,COCC(=O)N1[C@H](CO)[C@H](c2ccc(-c3cccnc3)cc2)[C@@H]1C#N,inactive
9,COc1cccc(C#Cc2ccc([C@@H]3[C@@H](C#N)N(C(=O)C4CCCC4)[C@@H]3CO)cc2)c1,inactive
10,CN1c2ccccc2N(C)C1(C)c1ccccc1,inactive
11,N#C[C@H]1N[C@H](CO)[C@@H]1c1ccc(C#Cc2ccccc2F)cc1,inactive
12,CN(C(=O)OC(C)(C)C)c1ccc(-c2nc3ccccc3s2)cc1,inactive
13,N#C[C@@H]1[C@@H](c2ccc(C3=CCCCC3)cc2)[C@@H](CO)N1C(=O)NC1CCCCC1,inactive
14,O=C(Nc1cccc(-c2ccc(N3CCCCC3)nn2)c1)C(F)(F)F,inactive
15,C#CCN(C[C@@H]1[C@@H](OC(=O)NCC2CCCCC2)[C@@H](OC(=O)NCC2CCCCC2)Cn2c(=O)ccc(=O)n21)S(=O)(=O)c1ccc(C)cc1,inactive
16,CCCC(=O)NC(c1ccc(C(C)C)cc1)c1ccc2cccnc2c1O (stereo unspecified),inactive

row,SMILES,outcome
1,CCC(=O)NC(c1ccc(C)cc1)c1ccc2cccnc2c1O (stereo unspecified),inactive
2,N#C[C@H]1[C@@H](c2ccc(C3=CCCC3)cc2)[C@@H](CO)N1C(=O)NC1CCCCC1,inactive
3,COc1cc2nc(C3CCC3)nc(N3CCN(c4ccccc4OC)CC3)c2cc1OC,inactive
4,COc1cccc(C#Cc2ccc([C@@H]3[C@@H](C#N)N(C(=O)C4CCCCC4)[C@@H]3CO)cc2)c1,inactive
5,Cn1nnnc1Sc1ncnc2scc(-c3cccc(S(C)(=O)=O)c3)c12,inactive
6,COC(=O)[C@@]1(CCS(=O)(=O)c2ccccc2)N=C(c2ccc(OCCCO)cc2)O[C@H]1c1ccccc1,inactive
7,CC(C)c1cc(C(=O)OCC(=O)N2CCN(C(=O)c3ccco3)CC2)c(O)c(C(C)C)c1,inactive
8,Cc1c(Nc2cc(Cl)c3nonc3c2[N+](=O)[O-])c(=O)n(-c2ccccc2)n1C,inactive
9,O=C(CCCN1C(=O)/C(=C\c2ccccc2OC(F)F)SC1=S)Nc1cccnc1,inactive
10,Oc1cccc2cc(Nc3ccccc3)cnc12,inactive
11,COc1ccc(C(=O)c2ccc(Cl)c([N+](=O)[O-])c2)cc1,inactive
12,Brc1ccc(-n2cc(-c3ccccc3)c3c(NN4CCOCC4)ncnc32)cc1,inactive
13,O=C(Nc1ccc(OCC(F)(F)C(F)F)c(C(F)(F)F)c1)c1ccccc1O,inactive
14,C=C(C(=O)c1ccccc1)C(C(=C)C(=O)c1ccccc1)c1ccc(OC)cc1,inactive
15,O=C(CCCN1C(=O)/C(=C\c2cccc(Br)c2)SC1=S)Nc1ccccn1,inactive
